Inconclusive results are not listed. Calls of active or inactive are those of the source. Unless noted, calls follow the shape of the full dose curve.
How the values were obtained:
[1] = biological target: Peroxisome proliferator-activated receptor delta (Homo sapiens) (UniProt Q03181); experiment: qHTS assay to identify small molecule agonists of the peroxisome proliferator-activated receptor delta (PPARd) signaling pathway (AID 743212); also: % is scaled to controls: 0 for no effect and ±100 for the full control effect
Outline: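 HEK293H PPARd-bla cells; 5 h preincubation 37 C/5% CO2; compound (DMSO) 37 C; LiveBLAzer B/G FRET substrate 2 h RT; fluorescence intensity.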

[2] = qHTS assay to identify small molecule antagonists of the peroxisome proliferator-activated receptor delta (PPARd) signaling pathway - cell viability counter screen (AID 743213; active = well fitted curve in the direction sought with a large enough effect in the repeat runs; an effect the other way counts as inactive or inconclusive; also: % is scaled to controls: 0 for no effect and ±100 for the full control effect; nearly all actives have a fitted effect of over 50% in size)
Outline: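 PPARd-bla HEK293H cells (3000/well) got compound plus 300 nM L165041 agonist for 17 h at 37 C. Viability in the same wells came from CellTiter-Glo luminescence after 30 min at room temperature.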

[3] = biological target: Peroxisome proliferator-activated receptor delta (Homo sapiens) (UniProt Q03181); experiment: qHTS assay to identify small molecule antagonists of the peroxisome proliferator-activated receptor delta (PPARd) signaling pathway (AID 743215; active = well fitted inhibition curve with a large enough effect in the signal ratio in the repeat runs, not every such curve was filed as active; the % refers to the signal ratio;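 also: cells stimulated with agonist L165041 at 300 nM final during compound exposure; series mostly up to about 62 µM; % is scaled to controls: 0 for no effect and ±100 for the full control effect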)
Outline: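 Read-out is beta-lactamase FRET fluorescence, measured 2 h after substrate addition at room temperature. Beforehand, UAS-bla HEK293H cells carrying the PPARd reporter were exposed to compounds with L165041 at 300 nM final for 17 h at 37 C.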

[4] = qHTS assay to identify small molecule antagonists of the farnesoid-X-receptor (FXR) signaling pathway - cell viability counter screen (AID 743221; active = well fitted cell-killing curve with a large enough effect in the repeat runs, not every such curve was filed as active; also: % is scaled to controls: 0 for no effect and ±100 for the full control effect; nearly all actives have a fitted effect of over 50% in size)
Outline: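 Cytotoxicity is taken from ATP luminescence (CellTiter-Glo, 30 min, room temperature) in FXR-bla HEK 293T cells previously incubated 16 h at 37 C with compound and chenodeoxycholic acid at 50 uM final.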

[5] = biological target: Vitamin D3 receptor (Homo sapiens) (UniProt P11473); experiment: qHTS assay to identify small molecule agonists of the vitamin D receptor (VDR) signaling pathway (AID 743222); also: % is scaled to controls: 0 for no effect and ±100 for the full control effect
Outline: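 VDR-bla cells, 2,000/well; 4 h preincubation 37C; cpd (DMSO) 16 h; LiveBLAzer B/G substrate 2 h RT; fluorescence intensity read.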

[6] = biological target: Vitamin D3 receptor (Homo sapiens) (UniProt P11473); experiment: qHTS assay to identify small molecule antagonists of the vitamin D receptor (VDR) signaling pathway (AID 743223; active = well fitted inhibition curve with a large enough effect in the signal ratio in the repeat runs, not every such curve was filed as active; the % refers to the signal ratio; also: % is scaled to controls: 0 for no effect and ±100 for the full control effect)
Outline: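 Quantitative HTS in VDR-bla reporter cells stimulated with 1alpha,25-dihydroxyvitamin D3, 3 nM final. Compound exposure 16 h, 37C, 5% CO2. Read-out: beta-lactamase FRET substrate fluorescence, 2 h RT.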

[7] = qHTS assay to identify small molecule agonists of the vitamin D receptor (VDR) signaling pathway - cell viability counter screen (AID 743224; active = well fitted curve in the direction sought with a large enough effect in the repeat runs; an effect the other way counts as inactive or inconclusive; also: series mostly up to about 63 µM; % is scaled to controls: 0 for no effect and ±100 for the full control effect; nearly all actives have a fitted effect of over 50% in size)
Outline: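 Luminescence from CellTiter-Glo, read after 30 min at room temperature, reports viability of VDR-bla cells treated with compounds for 16 h at 37C in the wells used for the beta-lactamase FRET read.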

[8] = qHTS assay to identify small molecule antagonists of the vitamin D receptor (VDR) signaling pathway - cell viability counter screen (AID 743225; active = well fitted curve in the direction sought with a large enough effect in the repeat runs; an effect the other way counts as inactive or inconclusive; also: % is scaled to controls: 0 for no effect and ±100 for the full control effect; nearly all actives have a fitted effect of over 50% in size)
Outline: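 Same-well multiplex: following 16 h treatment of HEK 293T cells carrying a UAS-driven beta-lactamase reporter with compound and agonist (3 nM final), and a 2 h FRET substrate step, CellTiter-Glo was added and luminescence read after 30 min.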

[9] = qHTS assay to identify small molecule agonists of the NFkB signaling pathway (AID 1159509; active = well fitted curve in the direction sought with a large enough effect in the signal ratio in the repeat runs, not every such curve was filed as active; the % refers to the signal ratio)
Outline: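 NFkB-bla ME-180 cells carry a beta-lactamase reporter under an NF-kB response element. They were plated overnight, then exposed to compounds for 5 h at 37 C. Read-out is LiveBLAzer FRET after 1.5 hr at room temperature (405 nm excitation; 460/530 nm emission).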

[10] = qHTS assay to identify small molecule agonists of the NFkB signaling pathway - cell viability counter screen (AID 1159515); also: series mostly up to about 61 µM; % is scaled to controls: 0 for no effect and ±100 for the full control effect; nearly all actives have a fitted effect of over 55% in size
Outline: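 Luminescence from CellTiter-Glo (30 min, room temperature) gives viability, measured in the same wells as the beta-lactamase reporter read. Cells were NFkB-bla ME-180, 2,000 per well, treated 5 hr with compounds.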

[11] = qHTS assay to identify small molecule agonists of the endoplasmic reticulum stress response signaling pathway (AID 1159516; active = well fitted activation curve with a large enough effect in the signal ratio in the repeat runs, not every such curve was filed as active; the % refers to the signal ratio; also: % is scaled to controls: 0 for no effect and ±100 for the full control effect)
Outline: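 Read-out is beta-lactamase cleavage of a FRET substrate (405 nm excitation; 460 and 530 nm emissions) in ESRE-bla HeLa cells after a 5 hr compound exposure at 37 C. Substrate incubation ran 2 hr at room temperature.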

[12] = qHTS assay to identify small molecule agonists of the endoplasmic reticulum stress response signaling pathway - cell viability counter screen (AID 1159517)
Outline: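 HeLa cells carrying an ESRE-driven beta-lactamase reporter receive compound for 5 hr at 37 C. Cell viability is then gauged with CellTiter-Glo by luminescence, 30 min at room temperature.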

[13] = qHTS assay to identify small molecule antagonists of the retinoid-related orphan receptor gamma (ROR-gamma) signaling pathway - cell viability counter screen (AID 1159520; active = well fitted curve in the direction sought with a large enough effect in the repeat runs; an effect the other way counts as inactive or inconclusive)
Outline: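 Cytotoxicity was read from cellular ATP (CellTiter-Glo luminescence) after 16 hr at 37 C with 1 uM doxycycline induction. The inducer was added 2 hr after compound transfer to Tet-on ROR gamma CHO cells.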

[14] = qHTS assay to identify small molecule agonists of the AP-1 signaling pathway - cell viability counter screen (AID 1159525); also: nearly all actives have a fitted effect of over 55% in size
Outline: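 Luminescent ATP readout (Cell Titer Glo, 30 min RT), normalised to DMSO and tetra n-octyl ammonium bromide controls. Cells were ME-180 AP-1-bla in 0.5% dialyzed FBS Opti-MEM, with a 5 h, 37 °C compound exposure.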

[15] = qHTS assay to identify small molecule agonists of the AP-1 signaling pathway (AID 1159526); also: % is scaled to controls: 0 for no effect and ±100 for the full control effect
[16] = biological target: Retinoic acid receptor RXR-alpha (Homo sapiens) (UniProt P19793); experiment: qHTS assay to identify small molecule agonists of the RXR signaling pathway (AID 1159527); also: % is scaled to controls: 0 for no effect and ±100 for the full control effect; nearly all actives have a fitted effect of over 35% in size
Outline: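 Compounds in DMSO were added to RXR-alpha-UAS-bla HEK 293T cells kept in 2% charcoal-stripped serum, and incubated 16 hr at 37 C with 5% CO2. Reporter signal came from a 2 hr B/G FRET substrate step.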

[17] = qHTS assay to identify small molecule agonists of the farnesoid-X-receptor (FXR) signaling pathway - cell viability counter screen (AID 743218; active = well fitted curve in the direction sought with a large enough effect in the repeat runs; an effect the other way counts as inactive or inconclusive; also: % is scaled to controls: 0 for no effect and ±100 for the full control effect; nearly all actives have a fitted effect of over 45% in size)
Outline: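 HEK 293T FXR-bla cells; 5 h pre-incubation, 16 h compound exposure at 37 C; LiveBLAzer substrate 2 h RT, then CellTiter-Glo 30 min RT, luminescence.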

[18] = biological target: Nuclear receptor ROR-gamma (Homo sapiens) (UniProt P51449); experiment: qHTS assay to identify small molecule antagonists of the retinoid-related orphan receptor gamma (ROR-gamma) signaling pathway (AID 1159521; active = well fitted curve in the direction sought with a large enough effect in the repeat runs; an effect the other way counts as inactive or inconclusive)
Outline: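 Inducible-expression reporter assay: doxycycline (1 uM final) switched on RORγ in CHO cells bearing a ROR response element-luciferase construct, with test compounds present from 2 h beforehand. Decreased luminescence after 16 h defined antagonist activity.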

[19] = biological target: Bile acid receptor (Homo sapiens) (UniProt Q96RI1); experiment: qHTS assay to identify small molecule antagonists of the farnesoid-X-receptor (FXR) signaling pathway (AID 743217; active = well fitted inhibition curve with a large enough effect in the signal ratio in the repeat runs, not every such curve was filed as active; the % refers to the signal ratio; also: % is scaled to controls: 0 for no effect and ±100 for the full control effect)
Outline: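 HEK 293T FXR-UAS-bla, 5000 cells/well; compound + CDCA 50 uM final; 16 h, 37 °C; B/G FRET substrate 2 h RT; fluorescence.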

[20] = biological target: Bile acid receptor (Homo sapiens) (UniProt Q96RI1); experiment: qHTS assay to identify small molecule agonists of the farnesoid-X-receptor (FXR) signaling pathway (AID 743220; active = well fitted activation curve with a large enough effect in the signal ratio in the repeat runs, not every such curve was filed as active; the % refers to the signal ratio; also: % is scaled to controls: 0 for no effect and ±100 for the full control effect)
Outline: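 Beta-lactamase reporter under UAS control in GeneBLAzer FXR HEK 293T cells (5000/well) measured with LiveBLAzer FRET substrate after 2 h at room temperature. Compound exposure lasted 16 h at 37C.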

Chain of Vitamin D3 receptor (Homo sapiens) (P11473 whole entry, looked up): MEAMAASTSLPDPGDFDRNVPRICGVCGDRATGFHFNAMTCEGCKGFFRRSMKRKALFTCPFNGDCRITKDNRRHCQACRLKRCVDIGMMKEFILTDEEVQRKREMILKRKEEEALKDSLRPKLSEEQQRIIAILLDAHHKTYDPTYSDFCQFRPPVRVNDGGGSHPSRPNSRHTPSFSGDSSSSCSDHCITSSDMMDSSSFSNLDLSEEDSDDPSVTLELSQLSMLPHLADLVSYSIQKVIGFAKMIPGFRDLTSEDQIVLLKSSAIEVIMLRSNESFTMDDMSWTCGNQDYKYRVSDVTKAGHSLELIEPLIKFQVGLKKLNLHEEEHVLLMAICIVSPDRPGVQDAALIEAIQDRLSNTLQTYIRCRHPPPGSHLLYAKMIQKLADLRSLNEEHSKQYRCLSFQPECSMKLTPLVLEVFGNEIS
Chain of Retinoic acid receptor RXR-alpha (Homo sapiens) (P19793 whole entry, looked up): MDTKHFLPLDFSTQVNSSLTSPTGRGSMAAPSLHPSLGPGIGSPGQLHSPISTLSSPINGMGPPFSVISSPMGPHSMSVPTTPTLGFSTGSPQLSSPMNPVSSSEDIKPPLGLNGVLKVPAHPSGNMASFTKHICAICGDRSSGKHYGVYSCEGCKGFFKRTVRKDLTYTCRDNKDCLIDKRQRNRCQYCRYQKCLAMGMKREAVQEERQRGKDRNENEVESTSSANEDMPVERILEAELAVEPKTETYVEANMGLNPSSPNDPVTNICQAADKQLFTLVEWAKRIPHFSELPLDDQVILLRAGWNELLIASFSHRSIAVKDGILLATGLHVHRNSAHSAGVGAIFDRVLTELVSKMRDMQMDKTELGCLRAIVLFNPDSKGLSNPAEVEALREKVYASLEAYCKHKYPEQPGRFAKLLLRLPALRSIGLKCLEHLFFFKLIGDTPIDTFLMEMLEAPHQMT
Chain of Peroxisome proliferator-activated receptor delta (Homo sapiens) (Q03181 whole entry, looked up): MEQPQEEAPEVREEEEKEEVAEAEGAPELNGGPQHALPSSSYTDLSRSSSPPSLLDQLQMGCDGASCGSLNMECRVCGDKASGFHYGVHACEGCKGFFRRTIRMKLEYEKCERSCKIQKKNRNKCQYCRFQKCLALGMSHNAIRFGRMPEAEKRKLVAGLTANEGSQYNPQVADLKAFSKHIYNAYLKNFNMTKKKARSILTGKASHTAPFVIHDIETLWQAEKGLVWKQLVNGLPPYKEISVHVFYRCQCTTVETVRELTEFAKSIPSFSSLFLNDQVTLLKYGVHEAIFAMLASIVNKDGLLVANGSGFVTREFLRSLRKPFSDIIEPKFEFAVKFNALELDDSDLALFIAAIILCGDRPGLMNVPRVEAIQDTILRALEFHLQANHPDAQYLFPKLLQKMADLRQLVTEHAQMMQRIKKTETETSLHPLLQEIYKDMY
Chain of Bile acid receptor (Homo sapiens) (Q96RI1 whole entry, looked up): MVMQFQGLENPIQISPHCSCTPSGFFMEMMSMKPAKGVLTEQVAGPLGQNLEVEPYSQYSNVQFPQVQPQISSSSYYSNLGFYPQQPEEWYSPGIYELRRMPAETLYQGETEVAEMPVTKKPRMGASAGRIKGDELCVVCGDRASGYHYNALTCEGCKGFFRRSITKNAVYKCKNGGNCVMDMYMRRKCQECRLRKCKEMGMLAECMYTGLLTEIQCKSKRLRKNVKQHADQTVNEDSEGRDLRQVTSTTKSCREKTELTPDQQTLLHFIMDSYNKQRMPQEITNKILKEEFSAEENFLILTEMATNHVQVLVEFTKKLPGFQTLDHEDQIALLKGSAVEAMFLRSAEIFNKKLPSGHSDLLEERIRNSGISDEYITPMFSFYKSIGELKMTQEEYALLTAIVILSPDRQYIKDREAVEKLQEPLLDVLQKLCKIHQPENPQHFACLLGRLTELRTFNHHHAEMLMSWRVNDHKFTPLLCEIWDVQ

CCCCCCCCCOCC1CO1 (stereo not given)
inactive: outcome [1] | outcome [2] | outcome [3] | outcome [4] | outcome [5] | outcome [6] | outcome [7] | outcome [8] | outcome [9] | outcome [10] | outcome [11] | outcome [12] | outcome [13] | outcome [14] | outcome [15] | Potency [16]

O=C(Nc1cccc(C2=NCCN2)c1)Nc1cccc(C2=NCCN2)c1
inactive: outcome [1] | outcome [2] | outcome [3] | Potency [17] | outcome [7] | outcome [9] | outcome [10] | outcome [11] | outcome [12] | activity, negative = cytotoxicity [13] 4.97% [at 19 µM] | activity change, negative = inhibition [18] -4.66% [at 19 µM] | viability change, negative = cytotoxic [14] 3.95% [at 15.8 µM] | activation [15] -8.47% [at 15.8 µM]

Cc1c(C(C)C)c(=O)n(-c2ccccc2)n1C
inactive: Potency [17] | outcome [4] | outcome [5] | outcome [6] | outcome [7] | outcome [9] | outcome [10] | outcome [11] | outcome [12] | outcome [13] | outcome [18] | outcome [14] | outcome [15] | Potency [16]

Cc1ccccc1C
inactive: outcome [1] | outcome [2] | outcome [3] | Potency [17] | outcome [4] | outcome [5] | outcome [7] | outcome [8] | outcome [9] | outcome [10] | outcome [11] | outcome [12] | outcome [13] | outcome [14] | outcome [15] | Potency [16]

CC(=O)N(CC(O)CO)c1c(I)c(C(=O)NCC(O)CO)c(I)c(C(=O)NCC(O)CO)c1I (stereo not given)
inactive: outcome [1] | outcome [2] | outcome [3] | Potency [17] | outcome [4] | outcome [5] | outcome [7] | outcome [8] | outcome [9] | outcome [10] | outcome [11] | outcome [12] | outcome [13] | outcome [18] | outcome [14] | outcome [15]

NS(=O)(=O)c1ccc(Cl)c(S(N)(=O)=O)c1
inactive: outcome [2] | outcome [4] | outcome [5] | outcome [6] | outcome [7] | outcome [8] | outcome [9] | outcome [10] | outcome [11] | outcome [12] | outcome [13] | outcome [18] | outcome [14] | outcome [15] | Potency [16]

CC(=O)c1ccc(OCC(=O)N2CCCCC2)cc1
inactive: outcome [1] | outcome [2] | outcome [3] | outcome [19] | Potency [17] | outcome [20] | outcome [4] | outcome [5] | outcome [6] | outcome [7] | outcome [8] | outcome [9] | outcome [10] | outcome [11] | outcome [12] | outcome [13] | outcome [18] | outcome [14] | outcome [15]

OC[C@@H](O)[C@H](O)[C@@H](O)[C@@H](O)CO
inactive: outcome [2] | Potency [17] | outcome [4] | outcome [5] | outcome [7] | outcome [8] | outcome [9] | outcome [10] | outcome [11] | outcome [12] | outcome [13] | outcome [18] | outcome [14] | outcome [15] | Potency [16]

O=C1CC[C@H](C(=O)N2CCCCC2)N1
inactive: outcome [1] | outcome [2] | Potency [17] | outcome [4] | outcome [7] | outcome [8] | outcome [9] | outcome [10] | outcome [11] | outcome [12] | outcome [13] | outcome [14] | outcome [15] | Potency [16]

C=C(C)C(=O)OC
inactive: outcome [1] | outcome [2] | outcome [3] | outcome [19] | Potency [17] | outcome [20] | outcome [4] | outcome [7] | outcome [9] | outcome [10] | outcome [11] | outcome [12] | outcome [13] | outcome [18] | outcome [14] | outcome [15]

CC(=O)OC(C)c1ccccc1 (stereo not given)
inactive: outcome [4] | outcome [5] | outcome [7] | outcome [8] | outcome [9] | outcome [10] | outcome [11] | outcome [12] | outcome [13] | outcome [18] | outcome [14] | outcome [15] | Potency [16]

CC(C)CCCC(C)CC=O (stereo not given)
inactive: outcome [1] | outcome [2] | Potency [17] | outcome [4] | outcome [7] | outcome [9] | outcome [10] | outcome [11] | outcome [12] | outcome [13] | outcome [14] | outcome [15] | Potency [16]

O=c1[nH]c(=O)c2ccccc2o1
inactive: outcome [2] | outcome [19] | Potency [17] | outcome [20] | outcome [4] | outcome [7] | outcome [8] | outcome [9] | outcome [10] | outcome [11] | outcome [12] | outcome [13] | outcome [18] | outcome [14] | outcome [15]

CO[Si](CCCS)(OC)OC
inactive: outcome [1] | outcome [2] | outcome [19] | Potency [17] | outcome [20] | outcome [7] | outcome [9] | outcome [10] | outcome [11] | outcome [12] | outcome [13] | outcome [18] | outcome [14] | outcome [15]

CC(C)CCCCCCOC(=O)C1CCCCC1C(=O)OCCCCCCC(C)C (stereo not given)
inactive: outcome [1] | outcome [2] | outcome [19] | Potency [17] | outcome [20] | outcome [4] | outcome [5] | outcome [6] | outcome [7] | outcome [8] | outcome [9] | outcome [10] | outcome [11] | outcome [12] | outcome [13] | outcome [18] | outcome [14] | outcome [15]

CC(C)C(=O)Nc1cccc(C(F)(F)F)c1
inactive: outcome [2] | outcome [3] | outcome [5] | outcome [6] | outcome [7] | outcome [9] | outcome [10] | outcome [11] | outcome [12] | outcome [13] | outcome [18] | outcome [14] | outcome [15]

From PubChem BioAssay (Tox21)
